Gal4-VP16 FLuc: inhibits Gal4-VP16 luciferase reporter, ROR gamma counter-screen; AID 2546; Drosophila S2 Gal4-VP16 UAS-luciferase, luminescence, 20 h; Potency, µM (top dose mostly 53.6 µM), without a hit: top-dose activity, negative = inhibition, hits mostly inhibitors; 310,000 compounds, 3.5% hits;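 note: Gal4-VP16 expression switched on by copper sulfate through the metallothionein promoter; potency is the fitted concentration of half-maximal effect; % is set by controls: 0 for no effect and ±100 for the full control effect; nearly all actives have a fitted effect of over 50% in size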
CtBP-E1A blk: inhibitors of CtBP/E1A interaction | 340,000 compounds, 0.49% hits | AlphaScreen GST-E1A/His-CtBP binding, 1536-well; hits give low values | activity change, % (no concentration beside the values) | AID 651724; in the data active = activity change below about -65%; inconclusive = mostly about -30% to -63%; note: % is set by controls: 0 for no effect and ±100 for the full control effect
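GST-E1A and His-tagged CtBP (125 nM each as 5X stock) were preincubated with pin-transferred compound for 2 h at 37 °C in the dark, then glutathione donor and nickel acceptor beads were added for 1 h before AlphaScreen reading.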
CBFb-RUNX1 inh: inhibitors of human CBF-beta and RUNX1 interaction; Q01196+Q13951; AlphaScreen CBFb-His/RUNX1-biotin binding, biochemical; Potency, µM (titrated, usually from 59.8 µM), for inactives: at the top dose activity, negative = inhibition, most hits filed as inhibitors; 230,000 tested, under 10 active; AID 1477; note: % of control where 0% means no effect
Target sequence (Q01196 whole entry, looked up): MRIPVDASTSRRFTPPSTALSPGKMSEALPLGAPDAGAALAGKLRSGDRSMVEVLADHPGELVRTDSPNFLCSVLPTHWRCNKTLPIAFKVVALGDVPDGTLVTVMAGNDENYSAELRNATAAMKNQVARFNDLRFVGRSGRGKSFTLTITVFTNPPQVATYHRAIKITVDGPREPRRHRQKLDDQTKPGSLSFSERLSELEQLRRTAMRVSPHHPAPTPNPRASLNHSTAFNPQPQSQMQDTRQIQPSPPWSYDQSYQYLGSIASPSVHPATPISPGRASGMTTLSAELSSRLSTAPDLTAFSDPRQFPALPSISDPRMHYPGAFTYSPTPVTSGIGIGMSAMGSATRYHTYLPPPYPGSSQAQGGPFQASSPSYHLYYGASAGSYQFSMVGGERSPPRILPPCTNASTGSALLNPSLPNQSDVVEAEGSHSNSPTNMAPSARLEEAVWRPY
Target sequence (Q13951 whole entry, looked up): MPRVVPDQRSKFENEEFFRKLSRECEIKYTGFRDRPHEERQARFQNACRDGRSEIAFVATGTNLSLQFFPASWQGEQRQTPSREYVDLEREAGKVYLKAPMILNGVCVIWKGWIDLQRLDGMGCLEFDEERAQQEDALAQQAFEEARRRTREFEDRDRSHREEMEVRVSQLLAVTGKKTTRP
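CBF-beta (His) and RUNX1 (biotin), 30 nM each; 20 min preassociation; + compound, 15 min; + beads 50 ng each (Ni, streptavidin), 90 min; RT; AlphaScreen read.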
Six1-Eya2 blk: blocks human Six1 binding to Eya2; activity change, % (concentration not given with the values); 360,000 compounds, 0.56% hits; AlphaScreen GST-Six1/His-Eya2 binding, biochemical; hits give low values; Q15475+O00167; in the data active = activity change below about -65%; inconclusive = mostly about -30% to -63%; note: % is set by controls: 0 for no effect and ±100 for the full control effect
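Homogeneous AlphaScreen proximity assay pairing GST-Six1 with His-tagged Eya2 (added as 5X mix: 250 nM and 500 nM) in 50 mM Tris pH 8.0, 300 mM NaCl, 1 mM TCEP. Glutathione donor and nickel acceptor beads; 1 h, 37 °C, dark.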
RORgamma inh: ROR gamma (mouse) transcription inhibition; Drosophila S2 Gal4-RORgamma UAS-luciferase reporter, 20 h; Potency, µM (titrated, usually from 53.6 µM), for the others: at the top dose activity change, negative = inhibition, usual class: inhibitors; 310,000 compounds, 5.4% hits; AID 2551; note: potency is the fitted concentration of half-maximal effect; % is set by controls: 0 for no effect and ±100 for the full control effect; nearly all actives have a fitted effect of over 60% in size
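Luciferase reporter read in Schneider cells carrying Gal4-RORγ (mouse) and UAS-Photinus luciferase; cells given compound 1 h before 700 uM copper sulfate induction, then incubated 20 h at ambient temperature.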
MBNL1-CUG inh: MBNL1-poly(CUG) RNA binding inhibition; Potency, µM (titrated, usually from 57.5 µM), for the others: at the top dose activity change, negative = inhibition, actives largely listed as inhibitors; TR-FRET MBNL1-His/biotin-(CUG)12 binding, 665/545 ratio; Q9NR56; 280,000 compounds, 0.036% hits; active = well fitted inhibition curve with a large enough effect in the signal ratio, with a control signal flat, not every such curve was filed as active; inconclusive = small, poorly fitted or top-dose-only effect, or effect the other way, or a change in a side signal; inactive = no such curve, though single readings can be large or run the other way; the % refers to the signal ratio; note: potency is the fitted concentration of half-maximal effect; % is set by controls: 0 for no effect and ±100 for the full control effect
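TR-FRET between His-tagged MBNL1 and biotin-(CUG)12 RNA, detected with Tb anti-His antibody (0.055 ng/ul) and streptavidin-XL665 (5 nM), 60 min at room temperature. Compounds titrated 92 nM to 58 uM; 665/545 nm ratio normalized to buffer and complex controls.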
Starred values were filed as active, the others as inactive; ? = inconclusive; · = not tested or not shown; ! = not active in a repeat; [ ] = remark or other dose. Sampled rows, rich in hits. Any-hit rate of the full collection: about 5.5%. Unless noted, calls come from the whole dose curve; as a rule, active = well fitted curve in the direction sought with a large enough effect; inconclusive = small, poorly fitted or top-dose-only effect, or another doubt; inactive = no such curve, though single readings can be large; an effect the other way counts as inactive or inconclusive.

SMILES	Gal4-VP16 FLuc	CtBP-E1A blk	CBFb-RUNX1 inh	Six1-Eya2 blk	RORgamma inh	MBNL1-CUG inh
CCCCn1c(-c2ccco2)n[nH]c1=S	7.08µM*	11.3	?	11.1	4.47µM*	-9.6%
COc1cccc(NC(=S)NNC(=O)C(C)n2nc(C)c([N+](=O)[O-])c2C)c1 (stereo unspecified)	-17.6%	12.1	2.9%	-2.4	?	3.9%
COc1ccc(Cl)cc1-c1noc([C@@H]2O[C@H](CO)[C@H](O)[C@H](O)[C@H]2O)n1	·	3.9	·	3.4	·	·
O=C(NC1=C(NC2CCS(=O)(=O)C2)C(=O)c2ccccc2C1=O)c1ccccc1 (stereo unspecified)	?	8.0	2.9%	1.4	12.6µM*	?
N#CC1=C(S)N(c2ccccc2)C(c2ccc(-c3cccc(Cl)c3)o2)NC1=O (stereo unspecified)	?	·	-16.5%	-4.0	12.6µM*	?
CCc1ccc(OCC(=O)NC(NC(=S)Nc2ccccc2OC)C(Cl)(Cl)Cl)cc1 (stereo unspecified)	?	5.2	5.4%	0.6	?	-4.4%
Fc1ccc(C2c3cccn3CCN2C(=S)Nc2cccc(Br)c2)cc1 (stereo unspecified)	?	-0.7	0.5%	-7.4	8.91µM*	-7.0%
CSc1ccccc1NC(=S)Nc1ccccc1C(F)(F)F	1.2%	-14.2	0.1%	1.0	?	-2.4%
Cc1[nH]n(-c2ccccc2)c(=O)c1/C=N/NC(=O)COc1ccccc1[N+](=O)[O-]	0.631µM*	-87.7*	?	-78.8*	0.447µM*	16.2%
CCOCCCNc1nc(=S)[nH]c2cc(OC)c(OC)cc12	-13.1%	-91.9*	5.5%	-83.2*	?	14.7%
CC(=C\c1ccccc1)/C=C1/SC(=S)N(CCCC(=O)O)C1=O	0.631µM*	12.1	·	-13.8	?	13.3%
O=S(=O)(Nc1cccc(-c2cn3cccnc3n2)c1)c1ccc(F)cc1	4.3%	-0.9	-1.0%	-66.7*	?	·
Cn1cc(C(=O)N/N=C/c2ccc3c(c2)OCO3)c2ccccc21	10.0%	20.9	3.4%	15.8	-14.5%	?
Cc1ccnc(SC2CC(=O)N(c3ccc(Cl)cc3)C2=O)n1 (stereo unspecified)	?	·	·	9.3	?	2.4%
CC(=O)NC12CC3CC(C1)CC(C(=O)OCC(=O)c1ccc4c(c1)OCCO4)(C3)C2	?	-3.5	-4.7%	0.6	14.1µM*	16.4%
O=C(O)COc1ccccc1/C=C1\SC(=S)N(/N=C/c2ccccc2O)C1=O	1.5%	?	-4.3%	-28.7	-2.7%	?
COc1cccc(C(=O)Oc2ccc(/C=N/Nc3ccc(C(=O)O)cc3)cc2OC)c1	2.24µM*	-5.9	·	-7.1	-10.6%[1.91 µM]	14.8%
O=C1c2cccnc2-c2ncccc21	1.8%	-5.5	-1.3%	-8.2	-9.6%	?
CCOc1ccc(C(=O)COC(=O)c2cc(=O)[nH]c3ccccc23)cc1	·	-9.5	·	9.7	·	·
O=S(=O)(Nc1cc(O)cc2cccnc12)c1ccc(Br)s1	6.31µM*	·	?	·	7.94µM*	·
Cc1ccccc1NC(=S)N1CCN(c2ccccc2C)CC1	5.62µM*	5.4	·	-5.6	2.82µM*	-6.0%
Cc1occc1C(=O)N/N=C/c1ccc[nH]1	·	4.1	·	0.4	·	·
COc1ccc(C2Oc3ccccc3C3=C2C(c2cccs2)n2ncnc2N3)cc1 (stereo unspecified)	2.51µM*	-24.2	-2.9%	-28.8	?	3.4%
Cc1ccc(F)cc1C(=O)N1CCCCC1c1cc(C(=O)NC(C)C)no1 (stereo unspecified)	·	6.5	·	4.1	·	·
COc1ccccc1NC(=S)NC(C)=O	-6.4%	10.2	-2.8%	2.9	11.2µM*	-4.9%
SMILES	Gal4-VP16 FLuc	CtBP-E1A blk	CBFb-RUNX1 inh	Six1-Eya2 blk	RORgamma inh	MBNL1-CUG inh
O=C(O)CCCc1nc(-c2ccccc2)no1	?	-15.8	7.8%	1.1	14.1µM*	-1.8%
O=C1C2C3c4ccccc4C(c4ccccc43)C2C(=O)N1c1nc(-c2ccccc2)cs1 (stereo unspecified)	0.4%	-6.9	-7.5%	-13.1	-8.4%	-9.3%
CCNc1ccc(Br)cc(C(=O)/C=C/c2ccc(Cl)cc2Cl)c1=O	12.6µM*	-8.7	-3.4%	-1.0	5.01µM*	1.1%
CC(C)Nc1ncnc2c1cnn2-c1ccccc1	14.1µM*	-1.9	0.4%	-6.2	?	-12.3%
COc1ccc(C(=O)CCS(=O)(=O)c2ccc(C)cc2)cc1OC	4.47µM*	-8.3	·	-1.9	2.82µM*	7.1%
COc1cccc(C(=O)N/N=C(\C)CC(=O)Nc2ccc(N(C)C)cc2)c1	0.5%	?	·	?	-30.4%	1.9%
CCc1ccc(C(=O)CSc2n[nH]c(-c3ccncc3)n2)cc1	11.2µM*	1.4	-1.4%	1.1	38.7%	-6.6%
O=c1ccsn1Cc1ccccc1	4.47µM*	-4.2	1.8%	-15.5	2.24µM*	-6.0%
COc1ccc(C(=O)OCc2nc(N)nc(Nc3ccccc3C)n2)cc1OC	5.2%	-15.2	6.6%	-5.1	17.8µM*	·
O=C(N/N=C/c1ccc(N2CCOCC2)o1)c1cccc(C(F)(F)F)c1	3.98µM*	-3.2	-2.8%	-0.4	6.31µM*	2.5%
NC(=O)N/N=C\c1ccc([N+](=O)[O-])o1	-6.9%[17 µM]	·	-3.7%[21.7 µM]	·	?	·
Cc1onc(-c2ccccc2)c1C(=O)Nc1sc2c(c1C#N)CCC2	0.4%	-23.5	-2.9%	-25.7	16.6%	3.3%
COc1ccc(OCc2n[nH]c(=S)o2)cc1	?	0.0	-4.1%	27.0	?	-3.9%
O=C(NCCN1CCC(n2c(=O)[nH]c3ccccc32)CC1)c1ccc(C(F)(F)F)cc1C(F)(F)F	·	2.3	·	5.2	·	·
CCCCOc1ccc(/C=N/NC(=O)c2csc(C)c2C)cc1	?	11.4	2.3%	4.4	11.2µM*	-0.1%
O=C(c1ccc(F)cc1)C1CCN(CCn2c(=S)[nH]c3ccccc3c2=O)CC1	14.1µM*!	·	-2.5%	·	7.94µM*!	?
Cc1ccc(S(=O)(=O)NC2(C(F)(F)F)NC(=O)N(c3ccccc3F)C2=O)cc1 (stereo unspecified)	-15.4%	16.9	·	7.0	-11.6%	0.8%
O=C(NCc1cccnc1)Nc1cccc(C(F)(F)F)c1	-3.5%	-15.3	·	-1.1	35.3%	-10.1%

Source: PubChem BioAssay
